Data from PubChem BioAssay AID977607 (Broad Institute, 2014).
Screen size: about 1,500 compounds; about 460 (31%) were called active. Roughly 1% stayed inconclusive and do not appear here.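 The calls were made as follows: active = curve reaches 40% activation over neutral controls at an AC40 no higher than the top valid tested concentration; inconclusive = no clear call, values can overlap the other calls; inactive = signal moving opposite to the expected increase, and the rest.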 The list is a sample of the results. Potency and affinity values are given separately.

test: GLuc-reported insulin release enhancers, glucose-stimulated beta cells – cell-based, INS-1E, Gaussia luciferase, luminescence, cherry-pick, set 2, dose response (AID 977607); settings: INS-1E GLuc insulin secretion reporter, 2-3 h, hits give high values; at 35 µM, 100% = signal doubled over neutral wells unless noted;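 also: 0% = median of the plate neutral control wells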

Max activation, inactive:
CCc1nc2n[nH]c(N)c2c2c1CCCC2 65.3%, CCc1cc(=O)oc2c(CNCc3ccc(OC)cc3OC)c(O)c(Cl)cc12 20.4%, COCCNC(=O)c1cc2c(c(-c3cccc(C#Cc4ccc(OC)c(OC)c4)c3)n1)[C@H](CCO)N(S(=O)C(C)(C)C)C2 (some centres undefined) 8.82% [at 11 µM, 100% = signal doubled over neutral wells], CC(C)(C)c1ccc(S(=O)(=O)N2CC(C(=O)O)Oc3ccc(Cl)cc32)cc1 (centres undefined) -11.3% [at 0.015 µM, 100% = signal doubled over neutral wells], COc1ccc(C(=O)Nc2nnc(-c3cccs3)s2)cc1 -13.2% [at 0.135 µM, 100% = signal doubled over neutral wells], Cc1ccccc1C(=O)NC1CCSC1=O (centres undefined) -21.5% [at 0.005 µM, 100% = signal doubled over neutral wells], CN(C)CCCN(C(=O)CCOc1ccccc1)c1nc2c(F)cccc2s1 -32.2% [at 11 µM, 100% = signal doubled over neutral wells], OC1(C#Cc2c(-c3ccsc3)sc3ccccc23)CCCCC1 50.8%, Cc1cc(-c2ccccc2)n2nc(N)nc2n1 -24.8% [at 0.046 µM, 100% = signal doubled over neutral wells], O=c1c2ccccc2nnn1Cc1ccccc1 -23.5% [at 0.42 µM, 100% = signal doubled over neutral wells], Cc1ccc2nc(N3CCN(C(=O)CCCC(=O)O)CC3)nc(-c3ccccc3)c2c1 12.5% [at 11 µM, 100% = signal doubled over neutral wells], COC(C)(C)c1cc(C(C)(C)C)nc(N)n1 -18.4% [at 0.005 µM, 100% = signal doubled over neutral wells], COc1cccc(-n2c(=O)c3ccccc3n(CC(=O)NCC3CCCO3)c2=O)c1 (centres undefined) -15.9% [at 0.015 µM, 100% = signal doubled over neutral wells], O=C(COc1ccccc1)N(Cc1cccc(F)c1)C1CCS(=O)(=O)C1 (centres undefined) -16.7% [at 3.8 µM, 100% = signal doubled over neutral wells], CC(Oc1ccc2c3c(c(=O)oc2c1)CCCC3)C(=O)NCc1cccnc1 (centres undefined) 27.7% [at 0.42 µM, 100% = signal doubled over neutral wells], O=C(COC(=O)c1cccnc1Cl)Nc1cc(S(=O)(=O)N2CCCCCC2)ccc1Cl -32.2%, COc1cc(OC)c(OC)cc1CCC(C)NC(=O)Cc1ccccc1 (centres undefined) 27.7% [at 0.005 µM, 100% = signal doubled over neutral wells], CCOc1ncccc1C(=O)NC(C)CCc1ccccc1 (centres undefined) 29.7%, C[C@H]1CN=C(N(C)C)N1CC1CCCC1 -12% [at 0.015 µM, 100% = signal doubled over neutral wells], Cc1ccc(C(=O)N2CCN3C(=O)c4ccccc4C23c2ccccc2)cc1 (centres undefined) -24.9%, CN(Cc1ccccc1)c1nc2c(c(=O)[nH]c(=O)n2C)n1Cc1ccccc1 14.1% [at 11 µM, 100% = signal doubled over neutral wells], Cn1c(=O)[nH]c(=O)c2c1nc(NC1CCCC1)n2Cc1ccccc1 -12.1% [at 0.0016 µM, 100% = signal doubled over neutral wells], C=CCn1c(SCc2ccccc2)nc2c1c(=O)[nH]c(=O)n2C -13.1% [at 0.015 µM, 100% = signal doubled over neutral wells], CCCCCCn1c(SCC(C)C)nc2c1c(=O)[nH]c(=O)n2C 12.8%, O=C(O)C(Cc1ccc(O)cc1)N1C(=O)c2ccccc2C1=O (centres undefined) -22% [at 0.046 µM, 100% = signal doubled over neutral wells], COc1ccc(CCN(C)C(=O)Cn2c(=O)oc3ccccc32)cc1OC -16.4%, CCOc1ccc2oc(C(=O)N(C)CCc3ccc(OC)c(OC)c3)c(C)c2c1 47.7%, Cc1ccc(Nc2ncnc3sccc23)c(C)c1 -16% [at 0.015 µM, 100% = signal doubled over neutral wells], CCCCc1c(-c2ccccc2OC)ncn1Cc1ccc(C)cc1 -22.3% [at 11 µM, 100% = signal doubled over neutral wells], COc1ccc(CCN2C(=O)CC(Cc3ccccc3)C2=O)cc1OC (centres undefined) -9.21% [at 0.046 µM, 100% = signal doubled over neutral wells], CCCCc1c(-c2ccccc2OC)ncn1C(C)c1ccccc1 (centres undefined) 37.1%, CCOc1cc(C2C3=C(CC(C)(C)CC3=O)Nc3n[nH]c(C)c32)ccc1O (centres undefined) -17.9% [at 0.015 µM, 100% = signal doubled over neutral wells], c1csc(-c2nc(NCC3CCCO3)c3ccccc3n2)c1 (centres undefined) 39.8% [at 11 µM, 100% = signal doubled over neutral wells], Cn1nnnc1Sc1ncnc2scc(-c3ccc(F)cc3)c12 -12.9% [at 0.42 µM, 100% = signal doubled over neutral wells], COc1ccc(C[C@H]2CN3C(=NC[C@@H]3Cc3ccccc3)N2CCNC(=O)CCC2CCCCC2)cc1 62.1%, NC1=NC[C@H](Cc2ccccc2)N1CCCCC1CCCCC1 -33.4% [at 11 µM, 100% = signal doubled over neutral wells], Cc1cc(NS(=O)(=O)c2ccc(NC(=O)C(C)Oc3ccccc3Cl)cc2)no1 (centres undefined) -22.4% [at 0.015 µM, 100% = signal doubled over neutral wells], CCOc1ccccc1CNC(c1ccccc1)c1ccccc1 -22.9% [at 11 µM, 100% = signal doubled over neutral wells], COc1cc2ccc(C(C)=NNC(N)=S)cc2cc1OC -23.9% [at 0.135 µM, 100% = signal doubled over neutral wells], C/C(=N\NC(=O)CO/N=C(\C)c1cccs1)c1ccc(N)cc1 -25.9%, O=C(Nc1ncn[nH]1)c1ccc(Cl)c(Cl)c1 -14.6% [at 0.135 µM, 100% = signal doubled over neutral wells], CC(C)CCN1C(=O)CSCC1(C)C(=O)NC(C)C (centres undefined) -10.4%, Cc1cccn2cc(CNS(=O)(=O)c3ccc4ccccc4c3)nc12 34% [at 3.8 µM, 100% = signal doubled over neutral wells], COCCn1c(=S)[nH]c2sc3c(c2c1=O)CCCC3 -29.9% [at 11 µM, 100% = signal doubled over neutral wells], COc1cc(CN2CCC(n3nccc3NC(=O)C3CCOC3)CC2)ccc1F (centres undefined) -11.8%, COc1ccccc1-n1cnc2sc(C)c(C)c2c1=O 29.4% [at 11 µM, 100% = signal doubled over neutral wells], COc1ccc(C2N(c3ccccc3)C(=O)C2(F)F)cc1OC (centres undefined) -13.7%, COc1ccc(S(=O)(=O)NC2CCCCC2)cc1C 14.2% [at 3.8 µM, 100% = signal doubled over neutral wells], COc1ccc(C(=O)OCC(=O)NC(=O)NC2CCCC2)cc1OC -7.36% [at 0.005 µM, 100% = signal doubled over neutral wells], CCSc1nnc2ccc(-c3ccc(C)cc3)nn12 18.5% [at 0.015 µM, 100% = signal doubled over neutral wells], O=C(COc1ccccc1)Nc1ccccc1C(=O)NC1CC1 -11.7% [at 0.046 µM, 100% = signal doubled over neutral wells], O=C(CC(c1ccccc1)c1ccco1)N1CCOCC1 (centres undefined) 18.9% [at 1.2 µM, 100% = signal doubled over neutral wells], CC(=O)c1c(O)c2cccc3c2n(c1=O)CCC3 -22.5% [at 0.046 µM, 100% = signal doubled over neutral wells], Cc1ccccc1S(=O)(=O)N1CC(=O)N2[C@@H](CO)[C@H](c3ccc(C#CCC4CCCC4)cc3)[C@@H]2C1 276% [at 35 µM], CCC(=O)Nc1cc(C(C)(C)C)ccc1C(C)=O -23.6% [at 0.135 µM, 100% = signal doubled over neutral wells], O=C(c1cccs1)N(Cc1ccccn1)Cc1ccco1 -16.4% [at 0.015 µM, 100% = signal doubled over neutral wells], CN1CCN(c2ccc(CNC(=O)C3(C)Cc4c(-c5ccccc5)ccnc4O3)cc2)CC1 (centres undefined) -21.2% [at 0.005 µM, 100% = signal doubled over neutral wells], CNC(=O)c1[nH]nc2c1CCc1cc(OC)ccc1-2 -16.9% [at 0.005 µM, 100% = signal doubled over neutral wells], COc1ccc2c(c1)CCc1cc(C(=O)O)sc1-2 -25.3% [at 0.135 µM, 100% = signal doubled over neutral wells]
